Assay results published in PubChem BioAssay (Tox21).
“And” between values parts separate entries of the source, which are not always exact repeats. Equal entries are not always repeated. Records with an inconclusive call do not appear. Some structures have more than one record in an assay (separate samples or runs), and their calls can disagree. The source made the active and inactive calls. Unless noted, calls follow the shape of the dose curve; as a rule, active = well fitted curve in the direction sought with a large enough effect in the repeat runs; inconclusive = weak or mixed curves; inactive = no such curve, though single readings can be large; an effect the other way counts as inactive or inconclusive.

What was measured:
[1] = qHTS assay for small molecule agonists of the p53 signaling pathway (AID 651631; calls by dose curve; also: nearly all actives have a fitted effect of over 15% in size)
Outline: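 Stably transfected HCT-116 cells (beta-lactamase behind p53 response elements) get compounds after a 5 h settling period; 16 h later at 37 °C, FRET substrate is loaded and fluorescence read after 2 h.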

[2] = qHTS assay for small molecules that induce genotoxicity in human embryonic kidney cells expressing luciferase-tagged ATAD5 (AID 651632); also: nearly all actives have a fitted effect of over 15% in size
Outline: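 Quantitative HTS in HEK293T expressing luciferase-tagged ATAD5, whose levels rise upon DNA damage. Exposure ran 16 hr at 37C and 5% CO2, with luminescence read 30 min after Amplite addition at room temperature.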

[3] = qHTS assay for small molecule agonists of the p53 signaling pathway - cell viability (AID 651633; calls by dose curve;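 also: p53RE-bla HCT reporter cells with a stable beta-lactamase p53 reporter; series mostly up to about 83 µM; nearly all actives have a fitted effect of over 30% in size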)
Outline: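 p53RE-bla cells, seeded at 4,000 per well and rested 5 h at 37 C/5% CO2, received compounds in DMSO for 16 h at 37 C. CellTiter-Glo was then added, and luminescence was read after 30 min at room temperature to gauge cytotoxicity.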

[4] = qHTS assay for small molecules that induce genotoxicity in human embryonic kidney cells expressing luciferase-tagged ATAD5 - cell viability (AID 651634; calls by dose curve; also: nearly all actives have a fitted effect of over 25% in size; also: potency is read from the fitted curve at half-maximal effect)
Outline: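 After 15.5 hr incubation with compound at 37C, 5% CO2, HEK293T ATAD5-luciferase cells received CellTiter-Fluor reagent; fluorescence intensity was quantified following 30 min at 37C.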

[5] = qHTS assay for small molecule disruptors of the mitochondrial membrane potential - cell viability (AID 720634; calls by dose curve;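 also: human HepG2 liver cancer cells; series mostly up to about 83 µM; nearly all actives have a fitted effect of over 20% in size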)
Outline: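 ATP-based luminescent viability readout (CellTiter-Glo, 30 min, room temperature) in HepG2 cells multiplexed with the m-MPI membrane potential dye; compound exposure lasted 1 hr at 37 C.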

[6] = qHTS assay for small molecule disruptors of the mitochondrial membrane potential (AID 720635)
Outline: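 HepG2 cells (2,000/well) attached overnight at 37C, then took compound for 1 hr at 37C, 5% CO2. Mito-MPS dye was added for 30 min; fluorescence was read at 490/535 nm (monomers) and 540/590 nm (aggregates).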

[7] = qHTS assay to test for compound auto fluorescence at 590 nm (red) in HepG2 cells (AID 720674)
Outline: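 Rose Bengal sodium served as the red fluorophore standard. HepG2 monolayers (overnight attachment, MEM with 10% FBS) were exposed to test compounds for 1 hr at 37 C and read at Ex 540/Em 590 nm.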

[8] = qHTS assay to test for compound auto fluorescence at 535 nm (green) in HepG2 cells (AID 720675)
[9] = qHTS assay to test for compound auto fluorescence at 460 nm (blue) in HEK293 cells (AID 720678)
Outline: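 Blue-channel (Ex/Em 405/460 nm) intensity measured in HEK293 cultures after overnight compound exposure at 37C; signal expressed relative to triamterene. Cells plated 2,000 per well in 10% dialyzed FBS medium and allowed 4-5 hr to attach.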

[10] = qHTS assay to test for compound auto fluorescence at 590 nm (red) in HEK293 cells (AID 720679)
Outline: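 Red-channel autofluorescence (Ex/Em 540/590 nm; Rose Bengal sodium reference) was measured after overnight 37C, 5% CO2 exposure of attached HEK293 cells, 2,000 per well in medium with 10% dialyzed FBS.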

[11] = qHTS assay to test for compound auto fluorescence at 535 nm (green) in HEK293 cells (AID 720680)
[12] = qHTS assay to test for compound auto fluorescence at 460 nm (blue) in HEK293 cell free culture (AID 720681)
Outline: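 Test compounds were pinned into cell-free culture medium (DMEM with 10% FBS) and fluorescence was read directly at Ex/Em 405/460 nm. Signals were expressed as fluorescence equivalents of triamterene, with DMSO vehicle as control.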

[13] = qHTS assay to test for compound auto fluorescence at 535 nm (green) in HEK293 cell free culture (AID 720682)
Outline: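 Using fluorescein as calibrant, autofluorescence was quantified at 485/535 nm in cell-free DMEM containing 10% FBS after pintool addition of compound or vehicle.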

[14] = qHTS assay to test for compound auto fluorescence at 590 nm (red) in HEK293 cell free culture (AID 720683)
Outline: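 Tox21 10K library compounds were pinned into cell-free DMEM with 10% FBS and fluorescence was read at excitation 540 nm. Activity is expressed as Rose Bengal sodium equivalency.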

[15] = qHTS assay to test for compound auto fluorescence at 590 nm (red) in HepG2 cell free culture (AID 720684)
Outline: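 Ex 540 / Em 590 nm read of compound in cell-free MEM (10% FBS). Rose Bengal sodium reference.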

[16] = qHTS assay to test for compound auto fluorescence at 460 nm (blue) in HepG2 cell free culture (AID 720685)
Outline: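 Cell-free plates of MEM plus 10% FBS received 23 nL compound or DMSO vehicle; blue-channel (405/460 nm) intensity scored against triamterene as reference fluorophore.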

[17] = qHTS assay to test for compound auto fluorescence at 535 nm (green) in HepG2 cell free culture (AID 720686)
[18] = qHTS assay to test for compound auto fluorescence at 460 nm (blue) in HepG2 cells (AID 720687)
Outline: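 Cells (2,000/well in MEM with 10% FBS) attached overnight at 37 C, then were exposed to compound or DMSO for 1 hr at 37 C, 5% CO2. Fluorescence read at Ex/Em 405/460 nm, expressed as triamterene-equivalent signal.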

[19] = target: Glucocorticoid receptor (Homo sapiens) (UniProt P04150); test: qHTS assay to identify small molecule agonists of the glucocorticoid receptor (GR) signaling pathway (AID 720691; active = well fitted activation curve with a large enough effect in the signal ratio in the repeat runs, not every such curve was filed as active; the % refers to the signal ratio; also: potency is read from the fitted curve at half-maximal effect)
Glucocorticoid receptor (Homo sapiens), sequence (P04150 whole entry, looked up): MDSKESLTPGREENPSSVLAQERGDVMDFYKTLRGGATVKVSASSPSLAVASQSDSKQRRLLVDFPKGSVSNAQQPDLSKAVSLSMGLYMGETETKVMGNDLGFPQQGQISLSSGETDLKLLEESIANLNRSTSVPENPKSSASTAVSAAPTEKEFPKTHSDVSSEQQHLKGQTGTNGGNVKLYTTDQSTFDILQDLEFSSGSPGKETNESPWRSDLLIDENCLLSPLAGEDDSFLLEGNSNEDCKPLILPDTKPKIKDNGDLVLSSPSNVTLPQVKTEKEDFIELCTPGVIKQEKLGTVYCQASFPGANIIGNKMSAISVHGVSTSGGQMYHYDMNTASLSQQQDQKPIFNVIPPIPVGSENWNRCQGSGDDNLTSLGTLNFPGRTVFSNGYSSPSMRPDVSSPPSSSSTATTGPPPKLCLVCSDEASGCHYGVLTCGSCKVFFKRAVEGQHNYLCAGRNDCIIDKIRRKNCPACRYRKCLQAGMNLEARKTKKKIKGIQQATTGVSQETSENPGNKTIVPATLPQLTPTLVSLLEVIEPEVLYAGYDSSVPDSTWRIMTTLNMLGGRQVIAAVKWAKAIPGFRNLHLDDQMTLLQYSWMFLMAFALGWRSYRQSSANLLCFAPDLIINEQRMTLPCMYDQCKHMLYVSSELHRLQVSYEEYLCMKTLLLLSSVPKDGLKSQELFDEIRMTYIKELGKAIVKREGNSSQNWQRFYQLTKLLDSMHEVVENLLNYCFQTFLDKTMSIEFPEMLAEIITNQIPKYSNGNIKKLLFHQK
Outline: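 Cells: GR-bla HeLa, endogenous GR with stably integrated GRE-beta-lactamase reporter. Treatment 18 h, 37 C, compounds delivered in DMSO. Detection via LiveBLAzer B/G FRET substrate, 2 h RT, fluorescence intensity.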

[20] = target: Glucocorticoid receptor (Homo sapiens) (UniProt P04150); test: qHTS assay to identify small molecule antagonists of the glucocorticoid receptor (GR) signaling pathway (AID 720692; active = well fitted inhibition curve with a large enough effect in the signal ratio in the repeat runs, not every such curve was filed as active; the % refers to the signal ratio)
Outline: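 Quantitative HTS in antagonist format: HeLa cells expressing endogenous GR and a stably integrated GRE-bla reporter, stimulated with 5 nM dexamethasone (final) alongside test compounds for 18 h.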

Measured: Potency

CCCN(CCC)S(=O)(=O)c1ccc(C(=O)O)cc1
inactive: all assays above

NNC(=O)c1ccncc1
inactive: all assays above

Nc1ccc(O)c(C(=O)O)c1
inactive: all assays above

CC(O)CO (stereo not drawn)
inactive: all assays above

O=C(O)c1cc(N=Nc2ccc(S(=O)(=O)Nc3ccccn3)cc2)ccc1O
active: [4] 23.7 µM and 27.4 µM and 48.6 µM
inactive: all other assays above

c1ccc2[nH]ccc2c1
inactive: all assays above

O=c1cc[nH]c(=S)[nH]1
inactive: all assays above

Nc1ccc(S(=O)(=O)c2ccc(N)cc2)cc1
not listed: [19] | [20]
inactive: all other assays above

COc1ccc2[nH]cc(CCNC(C)=O)c2c1
inactive: all assays above

NC(=O)NC1NC(=O)NC1=O (stereo not drawn)
inactive: all assays above

Cc1ccc(S(=O)(=O)NC(=O)NN2CCCCCC2)cc1
not listed: [1]
inactive: all other assays above

Cc1ccccc1C(OCCN(C)C)c1ccccc1 (stereo not drawn)
not listed: [1] | [6] | [20]
inactive: all other assays above

Cc1cc(=O)[nH]c(=S)[nH]1
23.9 µM (active) and inactive: [19]
inactive: all other assays above

N=C(N)c1ccc(OCCCCCOc2ccc(C(=N)N)cc2)cc1
not listed: [1] | [6] | [20]
inactive: all other assays above

NS(=O)(=O)c1cc(C(=O)O)c(NCc2ccco2)cc1Cl
not listed: [1] | [3] | [6] | [19] | [20]
inactive: all other assays above

OC(Cn1cncn1)(Cn1cncn1)c1ccc(F)cc1F
not listed: [1]
inactive: all other assays above

NC(N)=O
not listed: [1] | [19] | [20]
inactive: all other assays above

Cn1c(=O)c2[nH]cnc2n(C)c1=O
not listed: [2] | [4] | [6] | [19] | [20]
inactive: all other assays above

Cn1cc[nH]c1=S
not listed: [1] | [3] | [19] | [20]
inactive: all other assays above

O=S(=O)(O)c1ccc2cc(O)ccc2c1
inactive: all assays above

O=C(O)CCCCC(=O)O
not listed: [2] | [4] | [5] | [6]
inactive: all other assays above

O=S(=O)(O)NC1CCCCC1
not listed: [1] | [2] | [3] | [6] | [19] | [20]
inactive: all other assays above
